# NTMT1 inhibitor – Primary qHTS for Inhibitors of N-terminal methyltransferase 1 (NTMT1): MTaseGlo Assay; NTMT1 MTase-Glo SAH luminescence, purified enzyme; 59,000 compounds, 2.5% hits; Potency, µM (series often up to 114 µM), actives largely listed as inhibitors; N-terminal Xaa-Pro-Lys N-methyltransferase 1 (Homo sapiens), Q9BV86; also: nearly all actives have a fitted effect of over 65% in size
# Target sequence (Q9BV86 whole entry, looked up): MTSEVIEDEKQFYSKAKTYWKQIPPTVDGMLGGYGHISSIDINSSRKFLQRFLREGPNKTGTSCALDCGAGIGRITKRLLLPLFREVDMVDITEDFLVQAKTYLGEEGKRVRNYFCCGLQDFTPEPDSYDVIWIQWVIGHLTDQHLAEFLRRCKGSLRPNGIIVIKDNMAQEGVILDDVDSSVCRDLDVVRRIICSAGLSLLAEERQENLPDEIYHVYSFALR
# GPR32 ag – qHTS for Agonists of Human Resolvin D1 Receptor DRV1. CHO-K1 GPR32 beta-arrestin PathHunter luminescence, 90 min; zero percent set by DMSO-only wells. Probable G-protein coupled receptor 32 (Homo sapiens), O75388. AID 1346428, 2018. activation, % at 76.9 µM. 48,000 compounds, 2.5% hits;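 active = activation of at least 60% and not above a set upper limit, about 1 call in 100 departs from these limits; inconclusive = activation of 40% to 60%, or above that upper limit; inactive = activation under 40%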
#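 CHO-K1 cells stably expressing ProLink-tagged GPR32 and Enzyme Activator-tagged beta-arrestin were seeded at 2,500 cells/well overnight, exposed to compounds for 90 min at 37 °C, then read by beta-Gal complementation chemiluminescence after 1 h detection reagent.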
# GALK inh – qHTS Assay for Inhibitors of Human Galactokinase (GALK): NCGC Sytravon Library Screen. P51570. recombinant GALK, Kinase-Glo ATP luminescence, 1 h. Potency, µM (highest dose often 57.5 µM), actives largely listed as inhibitors. 44,000 tested, under 10 active. AID 1347072, 2019
#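 5 nM GALK; 35 uM ATP; 100 uM D-galactose; 20 mM HEPES pH 8.0, 5 mM MgCl2, 60 mM NaCl, 1 mM DTT, 0.01% BSA; 1 h RT; Kinase-Glo Plus luminescence.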
# TSG101-PTAP inh – qHTS Validation Assay for Inhibitors of HIV-1 Budding by Blocking the Interaction of PTAP/TSG101: Sytravon Library Screen | Tumor susceptibility gene 101 protein (Homo sapiens), Q99816 | Fluorescence polarization, FITC-PTAP peptide/Tsg101, 20 min | Potency, µM (doses to about 115 µM), hits mostly inhibitors | 44,000 tested, under 10 active | AID 1347069, 2019
#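 FITC-labeled PTAP peptide (50 nM final) binding to Tsg101 binding domain (10 uM final) read by fluorescence polarization after 20 min at r.t. in HEPES pH 7.5 buffer. Actives by CRC class, <25 µM.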
# B2AR arrestin ag – qHTS assay of beta-arrestin-biased ligands of beta2-adrenergic receptor: NCGC Sytravon Library Screen | Potency, µM (titrated, usually from 46.1 µM), most hits filed as activators | 44,000 tested, under 10 active | HTLA Tango cells, beta-arrestin recruitment, luciferase luminescence, 18 h
#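 Ligand-induced beta-arrestin recruitment to recombinant beta2-AR is measured via a tTA-driven luciferase reporter in Tango cells after 18 hr compound exposure at 37 degrees C. Concentrations span up to 46 microM.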
# SKOV3 invasion – Primary qHTS assay for Inhibitors of ovarian cancer metastasis using an organotypic tumor microenvironment (TME) model | 46,000 compounds, 0.1% hits | Potency, µM (highest dose often 45.8 µM), usual class: inhibitors | SKOV3ip1-GFP adhesion/invasion on 3D omental model, fluorescence | AID 1963576, 2024; also: nearly all actives have a fitted effect of over 65% in size
#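 Adhesion/invasion was scored as fixed GFP-labeled SKOV3ip1 cell counts (488/509 nm), normalized to DMSO and tomatine controls. Cancer cells in serum-free medium, with four compound doses (0.36-46 umol/L), sat 2 hr at RT then 16 hr at 37 C on a 48 hr fibroblast/mesothelial/ECM culture.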
# Sfp inh SAR2 – qHTS Assay for Inhibitors of Bacillus subtilis Sfp phosphopantetheinyl transferase (PPTase): SAR Round 2. shares compounds with NTMT1 inhibitor. purified Sfp enzyme, PPTase activity, qHTS. Potency, µM (doses to about 57.1 µM), usual class: inhibitors. 230 compounds, 87% hits
# hGST A1-1 inh – qHTS Assay for Inhibitors of Bacillus subtilis Sfp phosphopantetheinyl transferase (PPTase): SAR in hGST A1-1; 55 tested, under 10 active; shares compounds with NTMT1 inhibitor; Potency, µM (highest dose often 114 µM), hits mostly inhibitors; AID 602391, 2012; hGST A1-1 enzyme activity counter-screen, qHTS
# HSD17B4 inh – Extended Characterization of HPGD Inhibitors: Counterscreen Against HSD17b4; purified HSD17B4, estradiol/NAD+, NADH fluorescence; Potency, µM (doses to about 57.1 µM), usual class: inhibitors; shares compounds with NTMT1 inhibitor; 230 compounds, 10% hits
# ALDH1A1 counter – Extended Characterization of HPGD Inhibitors: Counterscreen Against ALDH1A1; shares compounds with NTMT1 inhibitor; 230 compounds, 93% hits; AID 743195, 2013; recombinant ALDH1A1, NADH fluorescence, propionaldehyde/NAD+; Potency, µM (top dose mostly 57.1 µM), hits mostly inhibitors
# NNMT inh – Counterscreen qHTS for Inhibitors of N-terminal methyltransferase 1 (NTMT1): NNMT MTaseGlo assay; Potency, µM (series often up to 57.1 µM), usual class: inhibitors; 120 compounds, 10% hits; NNMT MTase-Glo luminescence, SAH detection; shares compounds with NTMT1 inhibitor; AID 1645878, 2021
# Target sequence (P40261 whole entry, looked up): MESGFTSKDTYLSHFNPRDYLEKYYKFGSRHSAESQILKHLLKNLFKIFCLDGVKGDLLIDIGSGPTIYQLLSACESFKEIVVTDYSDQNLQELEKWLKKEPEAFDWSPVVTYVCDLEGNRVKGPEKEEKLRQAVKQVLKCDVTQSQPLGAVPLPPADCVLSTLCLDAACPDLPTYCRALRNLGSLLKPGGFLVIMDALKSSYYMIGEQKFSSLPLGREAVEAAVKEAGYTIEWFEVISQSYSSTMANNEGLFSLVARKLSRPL
# Numbers stand for hits; 0 = inactive; ? = inconclusive; - = not tested or not shown; ! = not confirmed by another sample. In the library only some 3.8% were active in any assay of this set; here they are far more common. Unless noted, calls follow the shape of the dose curve; as a rule, active = well fitted curve in the direction sought with a large enough effect; inconclusive = small, poorly fitted or top-dose-only effect, or another doubt; inactive = no such curve, though single readings can be large; an effect the other way counts as inactive or inconclusive.
SMILES,NTMT1 inhibitor,GPR32 ag,GALK inh,TSG101-PTAP inh,B2AR arrestin ag,SKOV3 invasion,NNMT inh,others
CCCCc1ccc(C(=O)Nc2ccc(S(=O)(=O)Nc3nccs3)cc2)cc1,0,-,-,-,-,-,-,
O=C(COc1ccccc1)NC1CC(=O)N(c2ccc3c(c2)OCCO3)C1 (stereo unspecified),0,0,0,0,0,0,-,
COc1cc(CN(C(=O)Nc2ccccc2)c2ccccn2)cc(OC)c1OC,?,0,0,0,0,0,-,
COc1ccc(-c2c3c(=O)n(C)c(=O)n(C)c3c3n2-c2ccccc2NC3c2ccc(O)cc2O)cc1 (stereo unspecified),-,0,0,0,0,0,-,
NC(=NCCCCCCN=C(N)/N=C(\N)Nc1ccc(Cl)cc1)/N=C(\N)Nc1ccc(Cl)cc1,25.1µM!,86.5,-,-,-,-,?,
CC(=O)Nc1ccc(CNc2ncnc3ccc(-c4c(C)noc4C)cc23)cc1,0,-,-,-,-,-,-,
CC(Cc1ccccc1)C(=O)Nc1ccc(Cl)cc1C(=O)O (stereo unspecified),0,-,-,-,-,-,-,Sfp inh SAR2=0;hGST A1-1 inh=?;HSD17B4 inh=24.1µM;ALDH1A1 counter=24.1µM
CC(=O)Nc1nc2n(n1)C(c1ccc(F)cc1)C=C(c1ccc(Cl)cc1)N2 (stereo unspecified),0,0,0,0,0,0,-,
OCc1ccc(-c2ccc(-c3ccc(CO)s3)o2)s1,?,-,-,-,-,0,0,
Cc1ccc(-n2nc(C)c3c(C)c(CCC(=O)NCc4cccc(Cl)c4)c(C)nc32)cc1C,0,0,0,0,0,0,-,
CCc1ccc(CNC(=O)C2CCN(c3nn4cc(-c5ccc(OC)cc5)nc4s3)CC2)cc1,0,0,0,0,0,0,-,
C=C1C(=O)OC2C3=C(C)C(=O)CC3C(C)CC(O)C12 (stereo unspecified),0,-,-,-,-,-,-,
CN1C[C@H](C(=O)N[C@]2(C)O[C@@]3(O)[C@@H]4CCCN4C(=O)[C@H](Cc4ccccc4)N3C2=O)C[C@@H]2c3cccc4[nH]cc(c34)C[C@H]21,0,0,-,-,-,-,-,
CSC(Cc1ccc(Cl)cc1)C(=O)Nc1ccc(Cl)cc1C(=O)O (stereo unspecified),0,-,-,-,-,-,-,Sfp inh SAR2=0;hGST A1-1 inh=?;HSD17B4 inh=?;ALDH1A1 counter=24.1µM
COc1cc(CCc2ccc(OCC=C(C)C)cc2)cc(OC)c1OC,0,-,-,-,-,-,0,
Oc1c(C(c2ccccc2F)N2CCCC2)sc2nc(-c3ccco3)nn12 (stereo unspecified),0,0,0,0,0,0,-,
CC#C[C@@H](CC(=O)O)c1ccc(OCc2cccc(-c3ccc(C(F)(F)F)cc3)c2)cc1,22.4µM,-,-,-,-,-,?,
O=C(CCCc1ccccc1)NC1CC(=O)N(c2cccc(F)c2)C1 (stereo unspecified),0,0,0,0,?,0,-,
Cc1nc2c(-c3ccc(F)cc3)c(C)nn2c(C)c1CCC(=O)NCc1ccc(Cl)cc1,0,0,0,0,0,0,-,
COc1cccc(Nc2c3c(nc4nncn24)CCC3)c1,0,0,0,0,0,0,-,
COc1cc(N2CCC(N3CCN(C)CC3)CC2)ccc1Nc1ncc(Cl)c(-c2c[nH]c3ccccc23)n1,20µM,-,-,-,-,-,?,
COc1cc(N2CCN(C(C)=O)CC2)ccc1Nc1ncc(Cl)c(Nc2ccc(N3CCN(C(C)=O)CC3)cc2OC)n1,20µM,-,-,-,-,-,?,
COc1cccc(CNC(=O)Cn2ncn3nc(-c4cccs4)cc3c2=O)c1,0,0,0,0,0,0,-,
Cn1sc(=O)n(Cc2ccccc2)c1=O,7.94µM,-,-,-,-,-,1.58µM,

# From PubChem
